In ChEMBL document CHEMBL1157539, “Thousands of chemical starting points for antimalarial lead identification” (Nature, 2010):

Tested on: Plasmodium falciparum
Assay: GSK_TCMDC: Inhibition of Plasmodium falciparum 3D7 in whole red blood cells, using parasite LDH activity as an index of growth. Test compounds present at 2uM
Format: functional

Compound	Inhibition [%]
Cl.c1ccc2c(NCCCCCCCNc3ccnc4ccccc34)ccnc2c1	100
Br.CN(CCON1C(=N)N=C(N)NC1(C)C)c1ccccc1	97
NS(=O)(=O)c1cccc(-c2ccc3nccc(-c4cccc(S(N)(=O)=O)c4)c3c2)c1	98
COc1ccc2nccc(NCC3(O)CCC(NCc4ccc5c(n4)NC(=O)CS5)CC3)c2n1.Cl (stereo not given)	100
CC(C)(C)c1nn(-c2ccccc2)c2[nH]c(=O)c(CNCc3ccc4c(c3)OCO4)cc12	92
Oc1ccc2[nH]c(-c3ccc(OC(F)(F)F)cc3)nc2c1CNC1CCCC1	99
O=C(CCOc1ccccc1)NCC1CCCO1 (stereo not given)	92
CC(=O)N(C)/N=C/[C@H](CCc1ccccc1)NC(=O)[C@H](CC(C)C)NC(=O)c1cccc(OCCN2CCOCC2)c1	89
Cc1ccc(NC(=O)c2cc(S(=O)(=O)NC(C)(C)C)ccc2C)nc1	86
CCSc1nc2sc3c(c2c(=O)n1-c1ccccc1)CCN(C)C3	83
Cc1cc2ncn(-c3nccc(NCc4ccc(F)c(C)c4)n3)c2cc1C.O=C(O)C(F)(F)F	90
CCc1ccc(CN2CCCCC(NC(=O)c3cc(-c4ccccc4F)cs3)C2)cc1.O=C(O)C(F)(F)F (stereo not given)	87
Br.CC1(C)NC(N)=NC(=N)N1OCc1cccs1	93
Cc1cccc2nc(-c3cccc(-c4ccc(NC(=O)Nc5ccc(Cl)cc5)cc4)c3)[nH]c12	100
COc1cc2c(cc1S(=O)(=O)c1ccc(NC(=O)c3cc4ccccc4s3)cc1)CCN(C)CC2	100
